Among the data in PubChem BioAssay are inhibition values, retold here.

Structures are written as SMILES. Unmarked numbers belong to inactive results. No rule for the calls is given here.

Pantothenate synthetase (Mycobacterium tuberculosis (strain ATCC 25618 / H37Rv)), sequence (P9WIL5 whole entry, looked up): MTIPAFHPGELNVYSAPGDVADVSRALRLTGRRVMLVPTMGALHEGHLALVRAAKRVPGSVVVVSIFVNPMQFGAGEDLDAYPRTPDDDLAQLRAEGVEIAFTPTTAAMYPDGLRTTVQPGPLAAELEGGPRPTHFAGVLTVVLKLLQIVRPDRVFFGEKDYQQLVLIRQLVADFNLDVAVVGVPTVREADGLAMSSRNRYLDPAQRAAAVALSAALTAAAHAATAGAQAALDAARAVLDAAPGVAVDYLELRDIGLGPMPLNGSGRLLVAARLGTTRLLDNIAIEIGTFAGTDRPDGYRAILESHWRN

This test concerns the target Pantothenate synthetase (Mycobacterium tuberculosis (strain ATCC 25618 / H37Rv)) (UniProt P9WIL5). Briefly: Coupled enzyme confirmation of inhibitors against recombinant Mtb PanC (AID 375).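 Also: 0% = full reaction with vehicle and 100% = no enzyme background.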 The conditions noted are these: coupled enzyme assay; at 10 µM, stronger effect = higher value.
As usually defined, the inhibition is how much of the control response was suppressed. Regarding `Cc1cc(C)n2nc(C(=O)NCc3ccco3)nc2n1`, the inhibition is 3%.
As for `CCCCC(=O)NCCc1ccc(S(N)(=O)=O)cc1`, the inhibition was 0%.
Consider `N#Cc1ccc(-c2csc(NC(=O)C3CC3)n2)cc1`, for which the inhibition was 0%.
For the molecule `Cc1cccc(CC(=O)Nc2c3c(nn2-c2cccc(Cl)c2)CS(=O)C3)c1` (centres undefined), the inhibition is 2%.
Regarding `COc1ccc(-c2cc(C(=O)Nc3ccc(C)cc3)no2)cc1`, the inhibition was 0%.
As for `Oc1cccc2ccc(Nc3ccccn3)nc12`, the inhibition was 8%.
Turning to `CN1CCN(C(=O)c2ccc(CS(=O)(=O)c3c(Cl)cccc3Cl)o2)CC1`, the inhibition is 16%.
The figure for `CCOC(=O)Cn1c(=N)n(CCOc2cccc(C)c2)c2ccccc21` is 0%; for `CCCCc1nc2ccccc2n2cc3c(=O)n(C)c(=O)n(C)c3c12` it is 0%; for `COc1cc2c(=O)n(Cc3ccccc3)c(=O)n(CC(=O)NCc3ccco3)c2cc1OC` it is 7%.
The figure for `COC(=O)c1cccc(NC(=O)Cc2coc3cc(OC)ccc23)c1` is 0%; for `CCOC(=O)C(C)Sc1nnc(Cc2cc(=O)[nH]c(=O)[nH]2)n1-c1ccc(Cl)cc1` (centres undefined) it is 0%; for `COc1cccc(Cn2c(-c3nonc3N)nc3ccccc32)c1` it is 0%.
For `c1ccc(-c2cc3c(nn2)CCc2nonc2-3)cc1` the value was 0%.
With `COC(=O)C(NC(C)=O)(Nc1nc2ccc(S(C)(=O)=O)cc2s1)C(F)(F)F` (centres undefined), the inhibition is 0%.
For `COCCn1nnnc1CN(CCCN1CCOCC1)Cc1cc2c(C)ccc(C)c2[nH]c1=O` the value was 0%; for `Cn1c(=O)c2c(nc(NCC3CCCO3)n2C)n(C)c1=O` (centres undefined), 0%.
The figure for `CCCn1c(SCC(=O)N2CCN(c3ccccc3)CC2)nc2ccccc2c1=O` is 0%; for `N#CC1=C(N)Oc2n[nH]c(-c3ccncc3)c2C1c1ccsc1` (centres undefined) it is 0%; for `CCOC(=O)N1CCN(C(=O)CN2C(=O)COc3ccc(C)cc32)CC1` it is 6%.
On to `CC(COc1ccccc1)NC(C)C(O)c1ccc(O)cc1` (centres undefined), for which the inhibition is 0%.
With `COc1ccc(N(CC(=O)Nc2ccc3c(c2)OCO3)S(=O)(=O)c2c(C)nn(C)c2C)cc1`, the inhibition is 0%.
On to `CCOC(=O)c1c(C)oc2c1c1c(c3ccccc32)OCN(Cc2cccnc2)C1`, for which the inhibition was 6%.
The figure for `O=C(CCNC(=O)Cn1ccc2ccccc2c1=O)NCCN1CCc2ccccc2C1` is 3%.
